In PubChem BioAssay AID1159580 (chemical genetic matrix, 2015):
“And” between values parts separate entries of the source, which are not always exact repeats. Equal values may be shown once. In all, about 5,500 compounds went through this assay and about 2,000 (36%) were called active. Another 18% or so got no clear call; they are omitted. No stated cut-off is given here; in the data, active means normalized growth mostly below about 0.91 (no sharp cut-off); inconclusive means no clear call, values can overlap the other calls; inactive means mostly above about 0.92. This is one part of the list.

Assay: chemical genetic growth profiling, strain panel (AID 1159580);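 further: tested at 20 µM; growth read once vehicle control cultures reached saturation at 30 °C; 1 = growth at the plate median or of vehicle wells; lower values mean less growth of the strain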
Conditions: S. cerevisiae deletion strains, growth OD

Measured: normalized growth

CC(=O)[C@@]1(O)CCC2C3C[C@H](C)C4=CC(=O)C=CC4(C)[C@@]3(F)[C@@H](O)C[C@@]21C (stereo partly drawn)
inactive: locus YAL013W, strain DEP1, active compounds read low 0.995 | locus YAL021C, strain ccr4, active compounds read low 0.965 | locus YAL026C, strain drs2, active compounds read low 0.966 | locus YAL030W, strain snc1, active compounds read low 0.961 | locus YBL061C, strain skt5, active compounds read low 0.976 | locus YBR009C, strain hhf1, active compounds read low 0.931 | locus YBR021W, strain FUR4, active compounds read low 0.99 | locus YBR023C, strain chs3, active compounds read low 0.969 | locus YBR171W, strain sec66, active compounds read low 0.973 | locus YBR229C, strain ROT2, active compounds read low 1.01 | locus YBR231C, strain swc5, active compounds read low 0.975 | locus YBR279W, strain paf1, active compounds read low 0.98 | locus YCL011C, strain gbp2, active compounds read low 0.964 | locus YCL016C, strain dcc1, active compounds read low 0.963 | locus YCL029C, strain bik1, active compounds read low 0.997 | locus YCL069W, strain vba3, active compounds read low 0.979 | locus YCR088W, strain abp1, active compounds read low 0.973 | locus YDL005C, strain med2, active compounds read low 0.962 | locus YDL035C, strain GPR1, active compounds read low 0.986 | locus YDL040C, strain nat1, active compounds read low 0.983 | locus YDL074C, strain BRE1, active compounds read low 0.981 | locus YDL101C, strain DUN1, active compounds read low 1.02 | locus YDL134C, strain PPH21, active compounds read low 0.99 | locus YDL185W, strain tfp1, active compounds read low 1.03 | locus YDL192W, strain arf1, active compounds read low 1.01 | locus YDR001C, strain nth1, active compounds read low 0.977 | locus YDR069C, strain doa4, active compounds read low 0.969 | locus YDR101C, strain arx1, active compounds read low 0.971 | locus YDR137W, strain rgp1, active compounds read low 0.975 | locus YDR150W, strain NUM1, active compounds read low 0.991 | locus YDR159W, strain sac3, active compounds read low 0.929 | locus YDR162C, strain NBP2, active compounds read low 0.984 | locus YDR195W, strain ref2 0.98 | locus YDR297W, strain sur2, active compounds read low 0.975 | locus YDR318W, strain mcm21, active compounds read low 1.01 | locus YDR334W, strain swr1, active compounds read low 0.976 | locus YDR335W, strain msn5, active compounds read low 0.965 | locus YDR388W, active compounds read low 1.01 | locus YDR392W, strain spt3, active compounds read low 0.936 | locus YDR502C, strain sam2, active compounds read low 1.01 | locus YEL003W, strain gim4, active compounds read low 0.971 | locus YEL037C, strain rad23, active compounds read low 0.975 | locus YEL061C, strain CIN8 (second series), active compounds read low 0.962 | locus YEL061C, strain CIN8, active compounds read low 0.989 | locus YER015W, strain faa2, active compounds read low 0.977 | locus YER016W, strain bim1, active compounds read low 0.933 | locus YER110C, active compounds read low 1.02 | locus YER111C, strain swi4, active compounds read low 0.969 | locus YER155C, strain BEM2 (second series), active compounds read low 1.03 | locus YER155C, strain BEM2, active compounds read low 1.01 | locus YER167W, strain BCK2, active compounds read low 0.988 | locus YFR010W, strain ubp6, active compounds read low 0.953 | locus YGL078C, strain dbp3, active compounds read low 1 | locus YGL086W, strain mad1, active compounds read low 0.985 | locus YGL167C, strain pmr1, active compounds read low 0.977 | locus YGL173C, strain kem1, active compounds read low 0.976 | locus YGL227W, strain vid30, active compounds read low 0.988 | locus YGL240W, strain doc1, active compounds read low 0.955 | locus YGL248W, strain PDE1, active compounds read low 1.01 | locus YGL253W, strain hxk2, active compounds read low 0.961 | locus YGR078C, strain PAC10, active compounds read low 1 | locus YGR135W, strain pre9, active compounds read low 1.05 | locus YGR252W, strain gcn5, active compounds read low 1.08 | locus YHR013C, strain ard1, active compounds read low 0.905 | locus YHR027C, strain rpn1, active compounds read low 0.971 | locus YHR030C, strain SLT2, active compounds read low 0.979 and 0.988 | locus YHR079C, strain IRE1 (second series), active compounds read low 1.01 | locus YHR079C, strain IRE1, active compounds read low 0.971 | locus YHR094C, strain hxt1, active compounds read low 1.01 | locus YHR129C, strain ARP1, active compounds read low 1.01 | locus YHR142W, strain chs7, active compounds read low 0.96 | locus YHR200W, strain rpn10, active compounds read low 1.01 | locus YIL066C, strain RNR3, active compounds read low 0.996 | locus YIL073C, strain SPO22, active compounds read low 1.02 | locus YIL125W, strain kgd1, active compounds read low 1 | locus YIR030C, strain dcg1, active compounds read low 1 | locus YJL092W, strain hpr5, active compounds read low 0.983 | locus YJL095W, strain BCK1 (second series), active compounds read low 0.985 | locus YJL095W, strain BCK1, active compounds read low 1.02 and 0.999 | locus YJL115W, strain asf1, active compounds read low 0.954 | locus YJL129C, strain trk1, active compounds read low 0.968 | locus YJL134W, strain LCB3, active compounds read low 1.01 | locus YJL154C, strain vps35, active compounds read low 0.984 | locus YJL164C, strain tpk1, active compounds read low 0.937 | locus YJL166W, strain qcr8, active compounds read low 0.979 | locus YJL168C, strain set2, active compounds read low 1 | locus YJL187C, strain SWE1 (second series), active compounds read low 1.02 | locus YJR043C, strain POL32, active compounds read low 0.99
